According to the supplement of paper PMC10849652:
About 8,800 targets were measured; listed, in parts, are those with a hit and a random draw of the rest. About 0.5% of all pairs of compound and target were hits.

Key:
Experiment in all cases: log2 fold change, soluble protein after heating vs DMSO (PISA); higher = thermal stabilisation; K562 lysate, 10 uM; active = over 0.2 and 3.5 SD of the protein, either way, in both replicates (recomputed)
erlotinib = compound: C#Cc1cccc(Nc2ncnc3cc(OCCOC)c(OCCOC)cc23)c1 [erlotinib]
In short: (§1)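 K562 pellets were dounce-homogenised in PBS pH 7.4 with 1 mM MgCl2, and the crude extract at 1 mg/mL protein was treated with 10 μM compound for 30 min. Aliquots were heated for 3 min across 48°C-58°C, pooled, and brought to 0.5% NP-40 at 4°C; soluble protein was the supernatant after 21,000xg for 90 min. Soluble protein was quantified by TMTpro 16plex LC-MS/MS with channel sums equalised, and reported as log2 fold change in thermal stability against DMSO controls, with values from duplicates.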

[1] = compound: C/C(=N\NC(=O)C1=CC(=CC=C1)S(=O)(=O)N2CCOCC2)/C3=C(C=CC(=C3)Cl)O
In short: as §1

[2] = compound: C1=CC(=CC=C1C2=NC3=C(N2)C=C(C=C3)C(=O)N)OC4=CC=C(C=C4)Cl
In short: as §1

[3] = compound: C1=CC2=C(C=CC(=C2)/C=C\3/C(=O)NC(=NCC4=CC=CS4)S3)N=C1
In short: as §1

[4] = compound: C1=CC2=NC=CN=C2C=C1/C=C/3\C(=O)NC(=O)S3
In short: as §1

[5] = compound: C1=CC=C(C=C1)C2=NC(=C(N2)C3=CC=NC=C3)C4=CC(=C(C=C4)Cl)O
In short: as §1

[6] = compound: C1=CC=C2C(=C1)C3=NNC4=CC=CC(=C43)C2=O
In short: as §1

[7] = compound: C1CCN(C1)C(=O)NC2=CC=CC(=C2)NC3=NC=C(C(=N3)NCCC4=CN=CN4)Br
In short: as §1

[8] = compound: C1CN(CCC1(CC2=CC=C(C=C2)Cl)N)C3=NC=NC4=C3C=CN4
In short: as §1

IRAK-1-4 Inhibitor I = compound: C1COCCN1CCN2C3=CC=CC=C3N=C2NC(=O)C4=CC(=CC=C4)[N+](=O)[O-] [IRAK-1-4 Inhibitor I]
In short: as §1

ibrutinib = compound: C=CC(=O)N1CCC[C@@H](n2nc(-c3ccc(Oc4ccccc4)cc3)c3c(N)ncnc32)C1 [ibrutinib]
In short: as §1

[9] = compound: CC(=O)c1cnc2ccc(-c3cc(Cl)c(O)c(Cl)c3)nc2c1N[C@H]1CC[C@H](CN(C)C)CC1
In short: as §1

ralimetinib = compound: CC(C)(C)Cn1c(N)nc2ccc(-c3[nH]c(C(C)(C)C)nc3-c3ccc(F)cc3)nc21 [ralimetinib]
In short: as §1

[10] = compound: CC(C)(O)CC(=O)NCCn1ccc2ncnc(Nc3ccc(Oc4cccc(C(F)(F)F)c4)c(Cl)c3)c21
In short: as §1

[11] = compound: CC(C)C1=C2N=C(C=C(N2N=C1)NCC3=CC=CC=C3)NCCCCCCN
In short: as §1

[12] = compound: CC1=C(C(CC(=O)N1)C2=CC=C(C=C2)C(F)(F)F)C(=O)NC3=C(C=C4C(=C3)C=NN4)F
In short: as §1

[13] = compound: CC1=C(C2=C(C=C1)C(=O)C3=CC=CC=C3N2CCCN)C
In short: as §1

[14] = compound: CC1=C(C=C(C=C1)NC(=O)C2=CC(=CC=C2)C(C)(C)C#N)NC3=CC4=C(C=C3)N=CN(C4=O)C
In short: as §1

[15] = compound: CC1=C(C=C(C=C1)NC(=O)C2=CC(=CC=C2)N(C)C)NC(=O)C3=CC=C(C=C3)O
In short: as §1

[16] = compound: CC1=CC=C(C=C1)SC2=C3C=C(SC3=CN=C2)C(=O)N
In short: as §1

Measured: log2 fold change

PTPN2 (UniProt P17706)
Sequence of UniProt P17706 (P17706 whole entry, looked up): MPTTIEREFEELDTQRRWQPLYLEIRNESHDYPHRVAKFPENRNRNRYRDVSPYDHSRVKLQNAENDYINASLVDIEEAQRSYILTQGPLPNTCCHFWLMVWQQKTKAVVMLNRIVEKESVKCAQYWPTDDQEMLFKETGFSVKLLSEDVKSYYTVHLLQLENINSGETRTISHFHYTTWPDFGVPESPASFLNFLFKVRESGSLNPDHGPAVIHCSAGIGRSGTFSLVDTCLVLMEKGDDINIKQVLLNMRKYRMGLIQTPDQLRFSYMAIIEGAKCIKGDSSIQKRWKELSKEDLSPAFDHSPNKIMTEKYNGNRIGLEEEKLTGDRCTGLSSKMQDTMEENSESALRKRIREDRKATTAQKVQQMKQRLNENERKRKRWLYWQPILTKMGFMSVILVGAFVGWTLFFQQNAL
inactive: erlotinib 0.028 | [1] 0.119 | [2] -0.005 | [3] 0.006 | [4] 0.019 | [5] -0.045 | [6] -0.033 | [7] 0 | [8] 0.046 | IRAK-1-4 Inhibitor I -0.017 | ibrutinib 0.016 | [9] -0.014 | ralimetinib 0.014 | [10] -0.001 | [11] -0.029 | [12] -0.035 | [13] 0.045 | [14] -0.005 | [15] 0.017 | [16] 0.007

PLK1 (UniProt P53350)
Sequence of UniProt P53350 (P53350 whole entry, looked up): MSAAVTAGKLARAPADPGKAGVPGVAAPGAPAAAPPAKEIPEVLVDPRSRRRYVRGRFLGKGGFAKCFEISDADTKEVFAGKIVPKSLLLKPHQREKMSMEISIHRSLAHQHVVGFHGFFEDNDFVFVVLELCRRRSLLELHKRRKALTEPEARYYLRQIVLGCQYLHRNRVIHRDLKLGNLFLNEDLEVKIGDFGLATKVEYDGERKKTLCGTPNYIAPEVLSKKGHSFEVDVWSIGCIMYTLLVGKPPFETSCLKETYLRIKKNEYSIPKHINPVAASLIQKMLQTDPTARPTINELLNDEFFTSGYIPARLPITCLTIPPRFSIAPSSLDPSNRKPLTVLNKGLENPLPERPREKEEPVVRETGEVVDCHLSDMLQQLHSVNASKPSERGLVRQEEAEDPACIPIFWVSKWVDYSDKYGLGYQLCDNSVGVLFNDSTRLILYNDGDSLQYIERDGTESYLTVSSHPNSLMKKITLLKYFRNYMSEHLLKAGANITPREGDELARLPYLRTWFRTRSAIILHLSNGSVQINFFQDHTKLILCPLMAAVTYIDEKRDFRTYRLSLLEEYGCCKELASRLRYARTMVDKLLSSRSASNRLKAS
inactive: erlotinib 0.006 | [1] -0.032 | [2] -0.013 | [3] 0.077 | [4] -0.092 | [5] 0 | [6] -0.147 | [7] -0.069 | [8] 0.143 | IRAK-1-4 Inhibitor I -0.141 | ibrutinib -0.004 | [9] 0.069 | ralimetinib 0.009 | [10] 0.015 | [11] 0.068 | [12] 0.022 | [13] -0.019 | [14] 0.032 | [15] 0.036 | [16] -0.014

PWP1 (UniProt Q13610)
inactive: erlotinib -0.02 | [1] -0.025 | [2] 0.045 | [3] 0.057 | [4] 0.007 | [5] 0 | [6] 0.031 | [7] 0.008 | [8] -0.032 | IRAK-1-4 Inhibitor I 0.005 | ibrutinib 0.022 | [9] -0.017 | ralimetinib 0.012 | [10] -0.011 | [11] -0.02 | [12] -0.053 | [13] -0.025 | [14] -0.009 | [15] 0.032 | [16] -0.001

PFKFB4 (UniProt Q16877)
inactive: erlotinib 0.02 | [1] 0.044 | [2] 0.041 | [3] -0.024 | [4] -0.031 | [5] 0.096 | [6] -0.083 | [7] -0.003 | [8] 0.067 | IRAK-1-4 Inhibitor I -0.023 | ibrutinib 0.022 | [9] -0.005 | ralimetinib 0.1 | [10] -0.032 | [11] -0.004 | [13] -0.008 | [14] -0.003 | [15] 0.093 | [16] 0.011

PIP4P2 (UniProt Q8N4L2)
Sequence of UniProt Q8N4L2 (Q8N4L2 whole entry, looked up): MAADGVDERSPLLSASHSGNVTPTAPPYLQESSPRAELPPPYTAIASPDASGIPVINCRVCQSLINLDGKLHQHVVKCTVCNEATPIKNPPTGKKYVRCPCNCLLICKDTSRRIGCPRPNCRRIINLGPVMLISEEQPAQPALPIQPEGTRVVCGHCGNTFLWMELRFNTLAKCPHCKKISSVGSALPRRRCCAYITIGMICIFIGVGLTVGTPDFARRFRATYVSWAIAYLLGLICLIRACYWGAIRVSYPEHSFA
inactive: erlotinib 0.023 | [1] 0.039 | [2] -0.03 | [3] 0.032 | [4] -0.076 | [5] 0.019 | [6] -0.029 | [7] 0.034 | [8] 0.022 | IRAK-1-4 Inhibitor I -0.054 | ibrutinib 0.034 | [9] 0.138 | ralimetinib -0.025 | [10] -0.023 | [11] -0.08 | [12] -0.015 | [13] -0.061 | [14] 0.013 | [15] 0.008 | [16] -0.096

PIK3C3 (UniProt Q8NEB9)
Sequence of UniProt Q8NEB9 (Q8NEB9 whole entry, looked up): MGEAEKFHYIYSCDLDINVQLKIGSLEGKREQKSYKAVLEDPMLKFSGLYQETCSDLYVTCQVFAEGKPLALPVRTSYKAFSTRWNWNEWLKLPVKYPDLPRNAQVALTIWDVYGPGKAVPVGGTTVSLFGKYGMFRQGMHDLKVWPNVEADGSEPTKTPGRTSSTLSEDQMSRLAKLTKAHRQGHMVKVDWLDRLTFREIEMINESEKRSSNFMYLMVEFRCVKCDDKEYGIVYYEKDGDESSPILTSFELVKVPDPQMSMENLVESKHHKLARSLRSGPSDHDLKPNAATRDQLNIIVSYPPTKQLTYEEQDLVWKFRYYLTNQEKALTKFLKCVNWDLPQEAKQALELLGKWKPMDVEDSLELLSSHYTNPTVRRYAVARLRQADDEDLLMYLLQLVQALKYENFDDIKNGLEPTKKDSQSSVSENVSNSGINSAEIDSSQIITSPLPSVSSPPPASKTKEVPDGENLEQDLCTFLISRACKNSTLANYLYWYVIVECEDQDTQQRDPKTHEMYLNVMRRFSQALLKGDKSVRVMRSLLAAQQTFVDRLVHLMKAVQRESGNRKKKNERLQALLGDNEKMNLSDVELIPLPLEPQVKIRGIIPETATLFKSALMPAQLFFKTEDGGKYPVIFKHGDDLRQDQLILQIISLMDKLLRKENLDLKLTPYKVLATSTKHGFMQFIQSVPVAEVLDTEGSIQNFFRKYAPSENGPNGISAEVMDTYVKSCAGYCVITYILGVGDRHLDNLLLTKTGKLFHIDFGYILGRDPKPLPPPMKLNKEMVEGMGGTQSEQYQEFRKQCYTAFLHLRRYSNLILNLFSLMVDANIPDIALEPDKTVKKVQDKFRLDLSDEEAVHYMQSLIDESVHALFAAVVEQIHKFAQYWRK
inactive: erlotinib 0.014 | [1] -0.059 | [2] 0.004 | [3] 0.017 | [4] 0.025 | [5] 0.009 | [6] 0.053 | [7] -0.084 | [8] 0.015 | IRAK-1-4 Inhibitor I 0.081 | ibrutinib -0.056 | [9] -0.021 | ralimetinib -0.023 | [10] -0.096 | [11] 0.015 | [12] -0.032 | [13] -0.015 | [14] -0.002 | [15] -0.011 | [16] -0.056

PPFIA2 (UniProt O75334)
inactive: erlotinib 0.019 | [1] -0.005 | [2] 0.02 | [3] -0.004 | [4] 0.065 | [5] 0.012 | [6] -0.006 | [7] 0.02 | [8] -0.074 | IRAK-1-4 Inhibitor I -0.022 | ibrutinib -0.013 | [9] 0.01 | ralimetinib 0.085 | [10] 0.015 | [11] 0.006 | [12] 0.041 | [13] 0.02 | [14] 0.047 | [15] 0.033 | [16] -0.022

PRKD3 (UniProt O94806)
Sequence of UniProt O94806 (O94806 whole entry, looked up): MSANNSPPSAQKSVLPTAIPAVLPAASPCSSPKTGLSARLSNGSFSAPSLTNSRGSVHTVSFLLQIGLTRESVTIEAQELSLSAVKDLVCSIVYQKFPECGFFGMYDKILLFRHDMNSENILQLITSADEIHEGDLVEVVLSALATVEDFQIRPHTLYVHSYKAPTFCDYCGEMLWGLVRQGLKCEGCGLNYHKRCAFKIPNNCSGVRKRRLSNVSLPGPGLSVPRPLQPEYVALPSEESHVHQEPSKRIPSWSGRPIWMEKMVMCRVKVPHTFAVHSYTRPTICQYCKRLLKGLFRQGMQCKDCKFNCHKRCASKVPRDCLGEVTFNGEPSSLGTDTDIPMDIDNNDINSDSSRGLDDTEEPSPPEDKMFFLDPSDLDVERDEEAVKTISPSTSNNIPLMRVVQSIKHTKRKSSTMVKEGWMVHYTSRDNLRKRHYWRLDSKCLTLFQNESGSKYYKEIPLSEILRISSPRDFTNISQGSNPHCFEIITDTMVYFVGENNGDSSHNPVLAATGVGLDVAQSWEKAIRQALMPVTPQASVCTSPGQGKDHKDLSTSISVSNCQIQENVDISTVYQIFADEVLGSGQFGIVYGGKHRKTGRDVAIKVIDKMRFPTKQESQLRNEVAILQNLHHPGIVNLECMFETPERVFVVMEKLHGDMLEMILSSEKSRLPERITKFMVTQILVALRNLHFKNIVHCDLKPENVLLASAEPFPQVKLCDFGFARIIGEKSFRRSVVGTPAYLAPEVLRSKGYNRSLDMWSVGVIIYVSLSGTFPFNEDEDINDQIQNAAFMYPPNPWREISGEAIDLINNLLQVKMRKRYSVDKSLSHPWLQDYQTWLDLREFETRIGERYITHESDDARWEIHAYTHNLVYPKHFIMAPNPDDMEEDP
inactive: erlotinib -0.041 | [1] 0.105 | [2] -0.123 | [3] -0.145 | [4] 0.039 | [5] 0.115 | [6] 0.123 | [7] -0.163 | [8] -0.115 | IRAK-1-4 Inhibitor I 0.053 | ibrutinib -0.112 | [9] 0.054 | ralimetinib -0.164 | [10] -0.052 | [11] 0.03 | [12] 0.039 | [14] -0.068 | [15] -0.022 | [16] -0.077

PDCD6IP isoform 2 (UniProt Q8WUM4)
Sequence of UniProt Q8WUM4 (Q8WUM4 whole entry, looked up): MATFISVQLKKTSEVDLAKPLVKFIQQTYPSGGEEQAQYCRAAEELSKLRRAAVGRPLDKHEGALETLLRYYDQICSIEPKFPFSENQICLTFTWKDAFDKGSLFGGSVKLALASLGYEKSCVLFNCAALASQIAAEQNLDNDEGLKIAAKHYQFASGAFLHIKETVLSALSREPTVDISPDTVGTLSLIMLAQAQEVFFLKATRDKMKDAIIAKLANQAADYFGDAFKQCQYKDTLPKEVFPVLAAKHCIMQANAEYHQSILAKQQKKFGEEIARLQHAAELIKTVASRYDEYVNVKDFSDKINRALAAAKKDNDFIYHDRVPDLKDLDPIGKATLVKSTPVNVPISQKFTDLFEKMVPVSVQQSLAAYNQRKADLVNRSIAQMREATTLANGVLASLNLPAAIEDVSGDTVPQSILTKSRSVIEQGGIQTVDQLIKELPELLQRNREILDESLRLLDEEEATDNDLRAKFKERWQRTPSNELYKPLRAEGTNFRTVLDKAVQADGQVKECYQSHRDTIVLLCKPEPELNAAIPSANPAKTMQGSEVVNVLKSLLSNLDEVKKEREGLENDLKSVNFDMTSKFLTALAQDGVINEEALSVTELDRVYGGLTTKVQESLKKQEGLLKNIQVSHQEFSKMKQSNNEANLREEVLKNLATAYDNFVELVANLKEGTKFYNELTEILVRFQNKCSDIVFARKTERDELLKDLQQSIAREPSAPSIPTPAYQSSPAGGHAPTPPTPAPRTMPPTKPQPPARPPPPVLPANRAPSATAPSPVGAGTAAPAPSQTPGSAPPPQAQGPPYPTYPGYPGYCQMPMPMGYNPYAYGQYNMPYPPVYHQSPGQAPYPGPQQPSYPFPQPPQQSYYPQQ
inactive: erlotinib 0.027 | [1] 0.046 | [2] 0.009 | [3] 0.01 | [4] -0.02 | [5] 0.007 | [6] -0.007 | [7] 0.002 | [8] 0.007 | IRAK-1-4 Inhibitor I -0.002 | ibrutinib -0.035 | [9] 0.009 | ralimetinib 0.003 | [10] 0.025 | [11] 0.013 | [12] -0.006 | [13] 0.046 | [14] -0.013 | [15] 0.029 | [16] 0.016

PRIMPOL (UniProt Q96LW4)
inactive: erlotinib -0.063 | [1] 0.007 | [2] -0.02 | [3] -0.025 | [4] 0.076 | [5] -0.013 | [6] 0.019 | [7] 0.009 | [8] -0.046 | IRAK-1-4 Inhibitor I 0.059 | ibrutinib 0.062 | ralimetinib 0.055 | [10] -0.027 | [11] 0.048 | [12] -0.055 | [13] -0.034 | [14] 0.078 | [15] 0.049

PPP2R5C isoform 4 (UniProt Q13362)
inactive: erlotinib 0.025 | [1] -0.048 | [2] -0.054 | [3] -0.012 | [4] -0.009 | [5] 0.044 | [6] -0.01 | [7] 0.046 | [8] 0.08 | IRAK-1-4 Inhibitor I 0.002 | ibrutinib 0.023 | [9] -0.011 | ralimetinib -0.089 | [10] -0.05 | [11] -0.032 | [12] -0.003 | [13] 0.095 | [14] 0.05 | [15] 0.012 | [16] 0.001

PFN1 (UniProt P07737)
Sequence of UniProt P07737 (P07737 whole entry, looked up): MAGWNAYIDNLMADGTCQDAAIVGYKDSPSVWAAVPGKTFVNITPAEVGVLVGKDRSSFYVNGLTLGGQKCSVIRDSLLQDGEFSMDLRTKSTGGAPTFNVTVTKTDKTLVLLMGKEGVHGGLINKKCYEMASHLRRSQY
inactive: erlotinib -0.022 | [1] -0.017 | [2] 0.01 | [3] 0.019 | [4] -0.007 | [5] -0.006 | [6] 0.015 | [7] -0.002 | [8] 0.01 | IRAK-1-4 Inhibitor I -0.007 | ibrutinib -0.018 | [9] -0.007 | ralimetinib 0.009 | [10] 0.013 | [11] -0.022 | [12] -0.017 | [13] 0.009 | [14] 0.007 | [15] 0 | [16] 0.002

PCBP2 isoform 3 (UniProt Q15366)
Sequence of UniProt Q15366 (Q15366 whole entry, looked up): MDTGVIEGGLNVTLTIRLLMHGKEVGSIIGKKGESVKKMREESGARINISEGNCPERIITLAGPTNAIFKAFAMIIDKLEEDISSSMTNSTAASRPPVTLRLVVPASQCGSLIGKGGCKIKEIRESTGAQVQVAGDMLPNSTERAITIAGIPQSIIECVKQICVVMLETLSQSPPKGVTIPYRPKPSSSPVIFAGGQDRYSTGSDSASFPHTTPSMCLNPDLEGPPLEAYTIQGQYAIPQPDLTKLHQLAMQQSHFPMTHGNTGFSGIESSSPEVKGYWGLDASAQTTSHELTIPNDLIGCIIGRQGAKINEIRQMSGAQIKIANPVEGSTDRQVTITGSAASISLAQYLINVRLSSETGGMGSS
inactive: erlotinib -0.017 | [1] 0.005 | [2] -0.027 | [3] 0.018 | [4] 0.034 | [5] 0.012 | [6] 0.042 | [7] 0.038 | [8] -0.022 | IRAK-1-4 Inhibitor I -0.026 | ibrutinib -0.007 | [9] 0.025 | ralimetinib 0.021 | [10] 0.022 | [11] -0.019 | [12] -0.034 | [13] 0.06 | [14] -0.017 | [15] -0.016 | [16] -0.017

PMS1 (UniProt P54277)
inactive: erlotinib -0.024 | [1] 0.012 | [2] 0.041 | [3] -0.002 | [4] 0.106 | [5] 0.03 | [6] -0.094 | [7] -0.002 | [8] 0.016 | IRAK-1-4 Inhibitor I -0.027 | ibrutinib 0 | ralimetinib -0.015 | [10] -0.021 | [11] 0.025 | [12] -0.052 | [13] 0.022 | [14] -0.02 | [15] 0.009

PTS (UniProt Q03393)
inactive: erlotinib -0.018 | [1] -0.112 | [2] -0.018 | [3] 0.034 | [4] 0.001 | [5] 0.074 | [6] -0.023 | [7] -0.069 | [8] 0.002 | IRAK-1-4 Inhibitor I 0.028 | ibrutinib 0.213 | [9] 0.015 | ralimetinib 0.021 | [10] -0.027 | [11] -0.041 | [12] -0.117 | [13] -0.102 | [14] 0.034 | [15] -0.013 | [16] -0.017

PPP2R5B (UniProt Q15173)
Sequence of UniProt Q15173 (Q15173 whole entry, looked up): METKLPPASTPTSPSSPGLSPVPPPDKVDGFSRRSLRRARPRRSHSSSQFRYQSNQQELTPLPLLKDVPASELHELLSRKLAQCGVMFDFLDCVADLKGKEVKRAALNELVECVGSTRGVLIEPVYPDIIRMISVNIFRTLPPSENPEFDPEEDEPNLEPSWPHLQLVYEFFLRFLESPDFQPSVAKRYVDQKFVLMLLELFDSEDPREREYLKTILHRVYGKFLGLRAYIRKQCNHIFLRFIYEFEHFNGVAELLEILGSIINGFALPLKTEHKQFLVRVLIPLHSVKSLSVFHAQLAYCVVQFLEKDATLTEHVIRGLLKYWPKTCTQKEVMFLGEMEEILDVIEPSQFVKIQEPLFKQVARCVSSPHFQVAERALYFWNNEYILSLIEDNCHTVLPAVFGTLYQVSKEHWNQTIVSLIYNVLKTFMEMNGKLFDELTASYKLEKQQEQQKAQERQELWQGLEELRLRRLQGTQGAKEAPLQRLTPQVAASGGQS
inactive: erlotinib -0.026 | [1] 0.038 | [2] 0.056 | [3] -0.106 | [4] 0.123 | [5] 0 | [6] 0.052 | [7] -0.051 | [8] -0.042 | IRAK-1-4 Inhibitor I 0.016 | ibrutinib 0.042 | [9] 0.033 | ralimetinib 0 | [10] -0.046 | [11] -0.055 | [13] 0.009 | [14] 0.026 | [15] 0.08 | [16] -0.053
